Where “and” joins values, the source holds several entries; their conditions need not be identical. Equal entries are not always repeated. Inconclusive results are not listed. A call without a number means that no potency is given here. Calls of active or inactive are those of the source. Calls come from the whole dose curve; as a rule, active = well fitted cell-killing curve with a large enough effect in the repeat runs; inconclusive = weak or mixed curves, or effect the other way; inactive = flat fitted curve, though single readings scatter.
Assay: qHTS assay to identify small molecule antagonists of the estrogen receptor alpha (ER-alpha) signaling pathway using the BG1 cell line in the presence of 0.1 nM 17-beta-estradiol - cell viability counter screen (AID 1259241); note: nearly all actives have a fitted effect of over 40% in size
Settings: VM7Luc4E2 (BG1) viability, CellTiter-Fluor protease, 22 h, 0.1 nM estradiol agonist added; series mostly up to 92.4 µM
How it was run: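 Cells were plated and left 24 hr, compounds in DMSO were pinned in, 17beta-estradiol was added to 0.1 nM final, and after 22 hr CellTiter-Fluor reagent was added for 30 min before fluorescence was read.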
Potency is the fitted concentration of half-maximal effect.

SMILES | Potency
O=C1OC(=O)c2ccc3c4c(ccc1c24)C(=O)OC3=O | inactive
CCN(CC)CCSC(=O)C(c1ccccc1)c1ccccc1 | inactive
C=C1C(C)(C)[C@@]2(Cl)C(Cl)[C@]1(Cl)C(Cl)(Cl)C2(Cl)Cl (stereo not given in full) | inactive
c1ccc(Sc2ccccc2)cc1 | inactive
CCCCCCCC(=O)OCC | inactive
CCN=c1cc2oc3cc(NCC)c(C)cc3c(-c3ccccc3C(=O)OCC)c-2cc1C | 8.6 µM (active) and 10.9 µM (active)
COc1cccc(CCc2ccccc2OCC(CN(C)C)OC(=O)CCC(=O)O)c1 (stereo not given) | inactive
CC(C)(C)C1=CC(=O)C=C(C(C)(C)C)C1=O | inactive
Cc1cc(Nc2ccc(O)cc2)ccc1N | 27.2 µM (active)
CCC1CCCCC1 | inactive
CCCCCCCCCCCCCc1ccccc1 | inactive
CC(=O)C=O | inactive
CCCCCCCCCCCCCCCC | inactive
O=c1cccc[nH]1 | inactive
Cc1ccc(CCn2c3c(c4cc(Cl)ccc42)CN(C)CC3)cn1 | inactive
COc1ccc(-n2nc(CCC(=O)N(C)O)cc2-c2ccc(Cl)cc2)cc1 | inactive
C1CC(COCC2CO2)CCC1COCC1CO1 (stereo not given) | inactive
CCO[Si](C)(C)OCC | inactive

SMILES | Potency
COc1ccccc1C=O | inactive
CC(C)c1ccccc1N | inactive
O=S(=O)(O)CCCN1CCOCC1 | inactive
CCCCCCCCC(C)=O | inactive
CC=O | inactive
C[Si](C)(C)Cl | inactive
CCN(CC)c1ccc(N)cc1 | 17.7 µM (active)
O=C[C@H](O)[C@H](O)[C@H](O)CO | inactive
c1cc(OCC2CO2)cc(OCC2CO2)c1 (stereo not given) | inactive
Oc1ccc(-c2ccc(O)cc2)cc1 | inactive
CCc1cccc(C)c1 | inactive
CCC(C)c1cc([N+](=O)[O-])cc([N+](=O)[O-])c1OC(=O)OC(C)C (stereo not given) | 38.6 µM (active)
O=C1OC(OC(=O)c2cccnc2Nc2cccc(C(F)(F)F)c2)c2ccccc21 (stereo not given) | inactive
CCCC(CC)CCCCCCCN (stereo not given) | inactive
Cc1cn[nH]c1 | inactive
C=C(C)C(=O)OCCC[Si](Cl)(Cl)Cl | inactive
CC(=O)Oc1ccc(C2(c3ccc(OC(C)=O)cc3)Oc3ccccc3NC2=O)cc1 | inactive
